RXFP1 ag: qHTS Assay for Agonists of the Relaxin Receptor RXFP1; HEK293T-RXFP1 cAMP TR-FRET, 30 min; response scale: percent of porcine relaxin response, buffer zero; 370,000 tested, 0.3% active; Potency, µM (series often up to 57.5 µM), for the others: top-dose activation, actives largely listed as activators; Relaxin receptor 1 (Homo sapiens), Q9HBX9; active = well fitted activation curve with a large enough effect; inconclusive = small, poorly fitted or top-dose-only effect; note: potency is the fitted concentration of half-maximal effect; % is set by controls: 0 for no effect and ±100 for the full control effect; nearly all actives have a fitted effect of over 60% in size
Target sequence (Q9HBX9 whole entry, looked up): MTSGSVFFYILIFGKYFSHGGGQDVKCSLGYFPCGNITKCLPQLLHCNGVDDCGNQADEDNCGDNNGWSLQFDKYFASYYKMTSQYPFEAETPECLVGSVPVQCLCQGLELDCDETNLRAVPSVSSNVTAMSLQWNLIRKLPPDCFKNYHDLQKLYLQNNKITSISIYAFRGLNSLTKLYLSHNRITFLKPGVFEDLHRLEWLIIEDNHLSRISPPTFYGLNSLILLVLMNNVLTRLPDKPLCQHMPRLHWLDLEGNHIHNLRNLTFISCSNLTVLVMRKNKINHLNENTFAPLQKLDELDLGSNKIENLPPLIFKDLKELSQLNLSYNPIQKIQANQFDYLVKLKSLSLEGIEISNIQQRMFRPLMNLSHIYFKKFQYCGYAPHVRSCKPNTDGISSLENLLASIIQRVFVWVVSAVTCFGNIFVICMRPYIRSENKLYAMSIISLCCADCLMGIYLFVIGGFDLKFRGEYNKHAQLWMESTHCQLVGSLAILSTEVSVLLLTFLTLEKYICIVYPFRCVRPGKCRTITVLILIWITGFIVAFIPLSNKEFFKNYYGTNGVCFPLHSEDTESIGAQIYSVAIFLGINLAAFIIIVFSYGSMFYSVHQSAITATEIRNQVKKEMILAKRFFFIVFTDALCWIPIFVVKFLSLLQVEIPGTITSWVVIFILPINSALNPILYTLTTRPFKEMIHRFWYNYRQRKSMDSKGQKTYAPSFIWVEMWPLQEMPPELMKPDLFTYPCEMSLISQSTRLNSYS
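Agonist response is measured as cAMP accumulation in an RXFP1-transfected HEK293T line under PDE4 inhibition. Values are scaled between buffer-only and 29 nM porcine relaxin, and EC50s come from standard Hill equation fits.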
gsp antag: qHTS for Antagonists of gsp, the Etiologic Mutation Responsible for Fibrous Dysplasia/McCune-Albright Syndrome: qHTS. gsp-mutant cells, cAMP HTRF, 30 min. Potency, µM (doses to about 76.9 µM), without a hit: at the highest dose activity change, negative = inhibition, most hits filed as inhibitors. 340,000 tested, 0.4% active; calls by dose curve; cell line not stated here;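 note: intracellular cAMP measured with PDE inhibitor Ro 20-1724 present during compound exposure; potency is the fitted concentration of half-maximal effect; % is set by controls: 0 for no effect and ±100 for the full control effect; nearly all actives have a fitted effect of over 65% in size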
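HTRF cAMP measurement after 30 min RT detection following 30 min, 37C compound treatment alongside […] (added as 300 uM solution) in G418-selected cells seeded at 2000/well and grown 16–24 h.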
gsp ag: qHTS for Agonist of gsp, the Etiologic Mutation Responsible for Fibrous Dysplasia/McCune-Albright Syndrome: qHTS; Potency, µM (titrated, usually from 76.9 µM), inactives show at the top dose activation (cAMP increase), most hits filed as activators; gsp mutant cells, cAMP HTRF, 30 min; 340,000 tested, 0.13% active; active = well fitted activation curve with a large enough effect; inconclusive = small, poorly fitted or top-dose-only effect, or another doubt; inactive = no such curve, though single readings can be large or run the other way; cell line not stated here;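 note: phosphodiesterase inhibitor Ro 20-1724 added with compounds to block cAMP breakdown; potency is the fitted concentration of half-maximal effect; nearly all actives have a fitted effect of over 60% in size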
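Cells in DMEM/10% FBS with G418 were pretreated with compounds in DMSO plus […] (300 uM stock) for 30 min at 37C. cAMP was measured by HTRF (cAMP-d2 plus anti-cAMP antibody-K) after 30 min at room temperature.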
Giardia killer: Small Molecules that selectively kill Giardia lamblia: qHTS | Giardia lamblia trophozoite viability | activity change, % at 7.66 µM, hits read low | 340,000 tested, 0.15% active | AID 540267, 2011; in the data active = activity change below about -80%; inconclusive = between about -30% and that limit;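 note: parasites exposed to compound for two days anaerobically before the ATP read; % is set by controls: 0 for no effect and ±100 for the full control effect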
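Each well holds 100 Giardia trophozoites and compound. After two days (48 hrs) at 37 deg C in anaerobic conditions, ATP is quantified by luminescence.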
RXFP1 antagonist: qHTS Assay for Antagonists of the Relaxin Receptor RXFP1 | HEK293-RXFP1, relaxin-stimulated cAMP HTRF, 30 min; active compounds read low | Relaxin receptor 1 (Homo sapiens), Q9HBX9 | activity change, negative = inhibition, % at 57.5 µM | AID 1259400, 2018 | 350,000 tested, 0.59% active;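 active = activity change of -60% or lower, but not beyond a set lower limit; inconclusive = change between -60% and -40%, or beyond the set limit; inactive = change above -40%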; note: % is set by controls: 0 for no effect and ±100 for the full control effect
Coupling enz: qHTS Assay for Inhibitors of Fructose-1,6-bisphosphate Aldolase from Giardia Lamblia: Coupling assay counterscreen; coupling enzyme system counterscreen, AmpLite Red fluorescence; activity change, negative = inhibition, % at 58.2 µM, hits read low; 290,000 tested, 0.67% active; in the data active = activity change below about -30%; note: % is set by controls: 0 for no effect and ±100 for the full control effect
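Counterscreen lacking aldolase: glyceraldehyde-3-phosphate coupling-enzyme reagent preincubated 10 min at RT with compound (at 57.5 uM final), then substrate/coupling system with AmpLite Red added; fluorescence read at 525/598 nm after 20 min RT.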
Numbers without * were called inactive; ? = inconclusive; . = no result given; [ ] = dose if it differs, or a comment. Shown are actives, neighbours in structure and some others; about 1.6% of the full set was active somewhere.

SMILES	RXFP1 ag	gsp antag	gsp ag	Giardia killer	RXFP1 antagonist	Coupling enz
Cc1ccc(-n2nnc3c(=O)oc4ccccc4c32)cc1	-1.7%	?	-17.4%	6.7	-88.7*	2.4
O=C(Nc1ccc(N2CCN(Cc3ccccc3F)CC2)cc1)c1ccc([N+](=O)[O-])o1	-2.7%	11.0%	-18.9%[15.4 µM]	-96.3*	-9.1	.
Cc1ccc(C)c(NC(=S)NCC(c2ccccc2)N(C)C)c1 (stereo not given)	0.6%	-5.6%	3.1%[15.4 µM]	-13.2	12.2	4.3
CS(=O)(=O)N1CCN(c2ccc(NC(=O)c3ccc([N+](=O)[O-])o3)cc2)CC1	3.3%	-5.9%	?	-81.2*	-0.5	1.8
Cc1ccccc1N1CCN(Cc2ccc([N+](=O)[O-])o2)CC1	3.9%	2.1%	-1.9%	-83.1*	1.1	-5.9
CCOC(=O)c1c(C)oc2c1c1c(c3ccccc32)OCN(Cc2cccnc2)C1	-0.4%	-23.9%	13.0%	9.1	.	-56.6*
CC(=O)O[C@@H]1CC2C3CCc4cc(OC(=O)c5ccccc5)ccc4C3CCC2(C)[C@H]1OC(C)=O (stereo not given in full)	.	.	.	.	-13.1	.
CCN(CC(=O)Nc1cccc(F)c1)Cc1nc2ccccc2c(=O)[nH]1	0.1%	31.6µM*	?	2.1	1.6	-10.8
OC(CNCc1ccncc1)c1ccccc1 (stereo not given)	-0.9%	12.9%	-6.6%[15.4 µM]	15.0	-7.8	-1.8
CCOc1ccccc1OCC(=O)NNC(=O)Cn1cnc2c1c(=O)n(C)c(=O)n2C	22.4µM*	11.7%	-4.9%[15.4 µM]	2.3	-8.3	4.7
O=c1[nH]c(=S)[nH]c2c1C(c1ccc(Br)cc1)c1c([nH]c(=S)[nH]c1=O)O2	2.8%	4.0%	1.1%[15.4 µM]	19.0	-18.4	6.9
CCCc1nc(N2CCOCC2)c(C#N)c2c1CCCC2	2.1%	-1.4%	-2.2%	-17.0	-21.0	6.3
COC(=O)[C@H](CC(C)C)NC(=O)c1cc2c(cn1)[nH]c1ccccc12	0.4%	7.94µM*	?	-3.4	-6.5	6.0
CN(CCO)c1nc(N)c2c(N)nc3c(c2c1C#N)CC(=O)N3Cc1cccs1	10.7%	8.7%	10.7%	11.6	1.5	-5.1
CC1(C)Cc2c(sc3c2c2ncnn2c2nnc(SCC(=O)NCc4ccco4)n32)CO1	?	5.1%	?	?	5.4	0.0
CC(C)OCCCNC(=O)c1cn(C)c2ccc(S(=O)(=O)N3CCCCCC3)cc2c1=O	7.6%	.	.	.	-4.0	.
O=C(CCn1c(=O)[nH]c2ccccc2c1=O)N1CC=C(c2ccccc2)CC1	2.1%	6.6%	-4.5%[15.4 µM]	-11.1	-11.4	-0.2
Cc1cc(C)cc(NC(=O)C(Cc2ccccc2)NS(=O)(=O)c2ccc3c(c2)CCC(=O)N3)c1 (stereo not given)	-1.1%	.	.	.	.	.
O=C(c1ccco1)N1CCN(Cc2cc(=O)c(OCc3ccccc3)co2)CC1	-1.5%	7.6%	20µM*	-8.5	-12.5	.
O=C(O)c1ccc(Cl)cc1NC(=O)C1CCN(S(=O)(=O)c2cccs2)CC1	.	.	-23.9%	.	-0.7	.
CC(=O)c1cccc(NC(=O)c2ccc(-c3ccccc3[N+](=O)[O-])o2)c1	0.0%	44.7µM*	18.9%[15.4 µM]	-9.8	-17.3	-58.8*
CC(=O)Nc1ccc(C(=O)OCC(=O)c2cccc([N+](=O)[O-])c2)cc1	-1.1%	-4.5%	-41.7%	-27.6	14.6	-0.2
COc1ccc(N=Cc2ccccc2O)cc1	.	6.3%	7.8%	-3.6	0.0	.
NS(=O)(=O)Nc1c(Br)cc(Br)c2cccnc12	.	.	.	7.6	.	.
COC(=O)CCC(=O)OC1(C)C(=O)C2=CN(C3CCCC3)C(c3ccc(OC)cc3)=CC2=C(Br)C1=O (stereo not given)	-0.6%	-23.1%	.	-9.7	.	-41.0*
SMILES	RXFP1 ag	gsp antag	gsp ag	Giardia killer	RXFP1 antagonist	Coupling enz
COc1ccc(-n2nc(C(=O)N3CCN(c4cccc(C)c4)C(C)C3)c3c4ccccc4n(C)c3c2=O)cc1 (stereo not given)	14.9%	.	.	.	-3.9	.
CC(C)c1nc(N2CCOCC2)c(C#N)c2c1CCC2	-0.5%	35.5µM*	0.4%	-5.3	-17.7	5.0
COc1ccc2c(c1)[nH]c1c(N3CCSCC3)ncnc12	-1.0%	28.2µM*	-8.8%[15.4 µM]	4.2	?	-10.3
CCOC(CN=c1nc(N(C)C)ss1)OCC	.	-3.6%	-6.5%	?	-2.6	.
OCCNc1ncnc2ccc(Br)cc12	4.9%	4.1%	27.8%	-2.5	-4.5	-0.7
CCC1CN(C(=O)Nc2cccc3c2CCCC3)c2cc(C)ccc2O1 (stereo not given)	1.5%	.	.	.	-73.4*	.
CN1c2ccccc2C(O)=C(C(=S)Nc2ccc(F)c(Cl)c2)S1(=O)=O	0.6%	39.8µM*	9.1%[15.4 µM]	-6.2	-17.7	9.0
COC(=O)C1=COC(C)C2CN3CCc4c([nH]c5ccccc45)C3CC12 (stereo not given)	-1.7%	-7.4%	.	-23.1	.	-1.6
CCCCNc1c(-c2ccc(OC)c(SC3CCCCC3)c2)nc2ccc(C)cn12	.	31.6µM*	?	-26.0	.	.
COc1ccc(S(=O)(=O)N2CCC(C(=O)NCCC(=O)NCc3ccccc3OC)CC2)cc1	1.6%	31.6µM*	0.8%	-3.5	?	.
COc1ccc(S(=O)(=O)N2CCOCC2)cc1NC(=O)CSc1nnc2ccccn12	3.55µM*	.	.	.	.	-2.1
COc1ccc2c(c1)c1c(c(=O)n(CCc3ccccc3)c(=O)n1Cc1ccc(F)cc1)n2C	23.3%	.	.	.	.	.
CCN(CC)Cc1c(C(=O)N/N=C/c2cccs2)nnn1-c1nonc1N	1.1%	-14.0%	8.5%[15.4 µM]	-8.2	-1.4	2.1
O=C(NCc1ccccc1)c1nc(S(=O)(=O)Cc2ccc(F)cc2)ncc1Cl	-0.2%	.	.	.	-116.1*	.
CC1(C)CC(NC(=O)c2sc3cc(Cl)ccc3c2Cl)CC(C)(C)N1	0.2%	.	16.4%[15.4 µM]	6.3	-60.0*	0.6
O=c1nc2ccccn2c2ccc(S(=O)(=O)N3CCCCC3)cc12	20µM*	18.1%	35.0%[15.4 µM]	34.0	22.8	-1.1
CCOCCCn1c(=N)c(C(N)=S)cc2c(=O)n3cccc(C)c3nc21	15.1%	6.4%	?	0.4	17.4	-45.1*
Cn1c(CNC(=O)c2ccco2)nnc1SCC(=O)N1CCN(c2ccccc2F)CC1	-2.5%	2.3%	4.5%	2.7	-93.5*	-1.1
N#C/C(=N\Nc1cccc(C(F)(F)F)c1)C(=O)c1csc(-c2cccnc2)n1	5.7%	25.1µM*	-10.6%	-27.6	.	12.4

Screens deposited in PubChem by National Center for Advancing Translational Sciences (NCATS).
